# Assay results: US20210230599, “STEM-LOOP COMPOSITIONS AND METHODS FOR INHIBITING INTERLEUKIN-8” (VITRISA THERAPEUTICS, INC., published 2021)
# Target: Interleukin-8 (IL8, CXCL8), C-terminal His-tagged (Homo sapiens, UniProt P10145 SEQ:1-72)
# Assay: competition; competition TR-FRET; G18A
# Settings: tags: C-terminal 6xHis (Sino Biological); ssRNA; 2'-F G, 2'-OMe A/C/U, 5' C6NH2, 3' idT
# Method: To better understand the sequence requirements and to confirm the stem structures of members of the Aptamer 3 family as determined from sequence covariation analysis from both the primary and secondary (degenerate) selections, a series of variants which included mutations and deletions to the predicted stems were synthesized and screened (Table 24). Activity of each of these variants were tested using a time resolved competition TR-FRET assay in which the labeled parent Aptamer 3 was competed with increasing concentrations of unlabeled variants for binding to IL8 (FIG. 14). Briefly, 2-fold dilutions of thermally equilibrated aptamers were made in TR-FRET Buffer (50 mM MOPS, pH 7.4, 125 mM NaCl, 5 mM KCl, 50 μM CHAPS, 0.1 mg/mL BSA, 1 mM CaCl₂, and 1 mM MgCl₂). 5 μL of aptamer or control solution was added to 5 μl mix of 10 nM C-terminal His-tagged-IL8, 60 nM ALEXA FLUOR® 647-labeled Aptamer, and 5 nM anti-His-Eu (Perkin Elmer) in a black wall low volume 384 well plate (Greiner). For control, 5 μl of 1000-fold excess of unlabeled parent aptamer or 5 μl TR-FRET buffer alone was added to the mix of ALEXA FLUOR® 647-labeled aptamer, His-IL8, and anti-His-Eu. The plate was covered with a plate seal and subsequently incubated in the dark for 1 hour at room temperature. The plate was read on a Biotek CYTATION™ 5 plate reader. […]
row,Sequence,binding signal [fold worse than Aptamer 3]
1,UGAUGACGGUAGAUUACAGGUAGAGUGACCGCAUCU,~5
